{
  "source": "PubChem BioAssay (NCATS)",
  "note": "Records with an inconclusive call do not appear. A number with no mark means an inactive call. Active and inactive are the calls of the source. The call rests on the fitted dose curve. Potency means the concentration at half of the fitted maximal effect.",
  "data": [
    {"test": "Cell Viability - SK-N-SH (AID 435);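 further: compound exposure lasted 40 h at 37 °C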", "conditions": "SK-N-SH neuroblastoma cell viability qHTS", "procedure,_shortened": "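SK-N-SH neuroblastoma cells (1500/well) treated 40 h at 37 °C in complete medium; viability read as cellular ATP by CellTiter-Glo luminescence. Normalized to DMSO and 100 uM tamoxifen; AC50 from Hill fits of qHTS concentration-response.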", "values": [
      {"smiles": "CCCCC(CC)COC(=O)c1ccccc1C(=O)O", "note": "(centres undefined)", "Potency": "> 92 µM"},
      {"smiles": "Cc1cc(C(C)(C)C)c(O)c(C(C)(C)C)c1", "Potency": "> 92 µM"},
      {"smiles": "O=C(Oc1ccccc1)c1ccccc1O", "Potency": "> 92 µM"},
      {"smiles": "CC(C)(c1ccc(O)cc1)c1ccc(O)cc1", "Potency": "> 92 µM"},
      {"smiles": "O=C(NO)c1ccccc1", "Potency": "> 92 µM"},
      {"smiles": "c1ccc2occc2c1", "Potency": "> 92 µM"},
      {"smiles": "C1=CC2C3C=CC(C3)C2C1", "note": "(centres undefined)", "Potency": "> 92 µM"},
      {"smiles": "Brc1ccccc1-c1ccccc1", "Potency": "> 92 µM"},
      {"smiles": "CC(C)C(C)(C)C(C)(C)C(C)(C)S", "Potency": "> 92 µM"},
      {"smiles": "Nc1cccc2c(N)cccc12", "Potency": "> 92 µM"},
      {"smiles": "OCc1c[nH]c2ccccc12", "Potency": "> 92 µM"},
      {"smiles": "CCCCCCCCCCCCCCCC[n+]1ccccc1", "Potency": "28.7 µM (active)"},
      {"smiles": "Cc1ccc(O)cc1", "Potency": "> 92 µM"},
      {"smiles": "Nc1ccc(O)cc1", "Potency": "43 µM (active)"},
      {"smiles": "Oc1ccccc1", "Potency": "> 92 µM"},
      {"smiles": "O=C(c1ccccc1)c1ccccc1", "Potency": "> 92 µM"},
      {"smiles": "CC(C)(C)c1ccc(O)c(O)c1", "Potency": "54.4 µM (active)"},
      {"smiles": "Nc1c2ccccc2nc2ccccc12", "Potency": "40.5 µM (active)"},
      {"smiles": "COc1cc(C=O)ccc1O", "Potency": "> 92 µM"}
    ]}
  ]
}
